This is a sample that favours compounds with a hit; in the whole collection about 9.4% have one here.
Pf growth 48h: inhibits P. falciparum growth in the first generation, 48 h. P. falciparum luciferase growth in erythrocytes, 48 h. Potency, µM (titrated, usually from 28.7 µM), for the others: at the highest dose activity change, negative = inhibition, most hits filed as inhibitors. 310,000 compounds, 5.9% hits. AID 504832; further: on the % scale 0 is the no-effect control and ±100 the full control effect
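Compounds are pin-transferred into medium, infected erythrocytes (2% hematocrit, 0.1% parasitemia final) are added, and plates sit one parasite generation at 37 C in 5% CO2. Detection reagent is then added and luminescence measured.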
SARS PLpro yeast: inhibitors of SARS-CoV papain-like protease in yeast; S. cerevisiae expressing SARS-CoV PLpro, growth rescue; Potency, µM (titrated, usually from 32.9 µM), without a hit: at the top dose activity, positive = growth rescue, most hits filed as activators; 330,000 compounds, 0.19% hits; calls by dose curve; further: 0% is about no effect; nearly all actives have a fitted effect of over 55% in size
AMA1-RON2 inh: inhibitors of Plasmodium falciparum AMA1-RON2 interaction | 360,000 compounds, 0.2% hits | Potency, µM (highest dose often 58.2 µM), for the others: at the top dose activity change, negative = inhibition, hits mostly inhibitors | AlphaScreen AMA1-biotinylated RON2 peptide binding;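 further: 0% = vehicle wells and -100% = peptide control; nearly all actives have a fitted effect of over 45% in size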
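AMA1 (3D7) with his tag at 25 nM final met compounds first, then biotinylated RON2 peptide at 25 nM; detection used donor plus acceptor beads, 10 µg/mL apiece, read by AlphaScreen after 30 min at room temperature.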
Pf growth 96h: P. falciparum growth inhibition at 96 hours; P. falciparum luciferase reporter growth, 96 h; Potency, µM (highest dose often 28.7 µM), without a hit: top-dose activity change, negative = inhibition, hits mostly inhibitors; 320,000 compounds, 6.9% hits; AID 504834; further: on the % scale 0 is the no-effect control and ±100 the full control effect
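Infected RBCs, 2% Hct / 0.05% parasitemia final; luciferase-reporter P. falciparum; cpd 96 h, 37 C, 5% CO2; luciferase detection reagent; luminescence.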
An asterisk follows results filed as active; ? = inconclusive; . = not tested or not shown. Unless noted, the call rests on the fitted dose curve; in most records, active means well fitted curve in the direction sought with a large enough effect; inconclusive means small, poorly fitted or top-dose-only effect, or another doubt; inactive means no such curve, though single readings can be large; an effect the other way counts as inactive or inconclusive. Potency means the concentration at half of the fitted maximal effect.

SMILES	Pf growth 48h	SARS PLpro yeast	AMA1-RON2 inh	Pf growth 96h
CC(C)CN(C(=O)CSc1ncnc2ccccc12)C1CCS(=O)(=O)C1 (stereo not given)	-25%	-3%	-3%	-20%
COc1ccc(N(CC(=O)Nc2ccc3c(c2)OCO3)S(=O)(=O)c2ccc(C)cc2)cc1OC	?	1%	11%	?
CN(C)S(=O)(=O)c1cccc(NC(=O)c2cc(=O)[nH]c(=O)[nH]2)c1	15%	-1%	105%	37%
CCOC(=O)c1ccccc1NC1c2ccccc2C(=O)N1C1CCN(C(=O)OCC)CC1 (stereo not given)	1.7µM*	-27%	2%	?
S=C(Nc1ccccc1)c1ccccn1	52%	0%	-53%	?
C[C@@H]1CN([C@@H](C)CO)C(=O)CCCn2cc(nn2)CO[C@H]1CN(C)C(=O)Oc1ccccc1	.	.	-3%	.
O=[N+]([O-])c1ccccc1S(=O)(=O)N1CCCC(C(F)(F)F)C1 (stereo not given)	8%	4%	-17%	0.83µM*
Cc1cc(SCC(=O)OCC(=O)N2CCCC2=O)c(C)cc1Br	-7%	3%	10%	43%
Cn1nnnc1P(=O)(c1ccccc1)c1ccccc1	-13%	0%	16%	10µM*
Cc1ccc(S(=O)(=O)N2CCC(=O)N(C(COCc3cccc(C)c3)Cc3ccccc3)CC2)cc1 (stereo not given)	?	-11%	8%	9.3µM*
COc1ccc(S(=O)(=O)NCC(=O)N(CC(=O)NCc2ccco2)C2CCCC2)cc1	1%	6%	-5%	-2%
O=C(c1cc(-c2cccnc2)nc2ccccc12)N1CCCc2ccccc21	?	0%	-11%	10µM*
COc1ccc(-c2ccnc3nc(-n4cccc4)nn23)cc1	?	11%	-25%	?
O=C(C1CCCCC1)N1CCC2CC1c1cc(N3CCCCC3)ccc12 (stereo not given)	.	.	-16%	.
COc1ccc2c(C)nc(Nc3nc(C)c(C)c(=O)[nH]3)nc2c1	89%	1%	4%	?
COC(=O)C1=C(c2cccc3c2S(=O)(=O)c2ccccc2-3)C[C@@H]2CC[C@H]1N2C(=O)N1CCOCC1	10µM*	8%	-9%	6.6µM*
Cc1n(C)c2cc(Cl)ccc2[n+]1Cc1ccccc1	2.9µM*	0%	-3%	22%
Cc1cccc(OCC(=O)Nc2cc(C)c(C)cc2O)c1	3.7µM*	-4%	-1%	-19%
CCCNC(=O)c1ccc(N2CC3CC(C2)c2cccc(=O)n2C3)c(NC(=O)Nc2ccc(CC)cc2)c1 (stereo not given)	?	0%	-11%	5%
CN(C)c1cccc(CNC(=O)c2csc(COCCO)n2)c1	.	.	4%	.
CNc1cccc(-c2ccccc2C(C)=O)n1	.	.	-1%	.
Cc1ccc(S(=O)(=O)c2nc(-c3ccccc3)oc2NCc2cccnc2)cc1	?	2%	-1%	?
COc1cc(OC)c2ccc(=O)oc2c1C(CC(=O)N1CCOCC1)c1ccc(N(C)C)cc1 (stereo not given)	?	12%	-4%	?
CS(=O)(=O)N1CCC(C(=O)Nc2ccc3c(c2)OCCO3)CC1	.	6%	8%	-19%
CC/C(=N/N=C(\CC)c1ccccc1)c1ccccc1	-10%	0%	36%	?
SMILES	Pf growth 48h	SARS PLpro yeast	AMA1-RON2 inh	Pf growth 96h
CCO[C@@H]1OC(C(=O)NCc2ccccc2)=C[C@H](C2CCCCC2)[C@H]1CCCO	?	-1%	0%	9.3µM*
COc1ccc(S(=O)(=O)N2CCCCC2)cc1NC(=O)CCc1cc(OC)c(OC)c(OC)c1	.	.	3%	.
Cc1ccc(NS(=O)(=O)c2cc(C(=O)NCc3cccnc3)ccc2C)cc1	-20%	-3%	-2%	8.3µM*
O=C(COc1ccc(/C=N/NC(=O)c2ccncc2)cc1)Nc1cccc([N+](=O)[O-])c1	-2%	-2%	13%	?
CCOc1ccc(N)cc1	.	.	-3%	.
OC(COCC(F)(F)C(F)(F)C(F)(F)C(F)F)Cn1c2ccccc2c2ccccc21 (stereo not given)	12µM*	-80%	1%	-19%
COc1cc(-c2cc3nc(C)c(C)c(=O)n3[nH]2)cc(OC)c1OC	10µM*	-3%	-1%	97%
COc1ccc(-n2cc(CNCCc3nc(C)cc(C)n3)c(-c3ccccc3Cl)n2)cc1	12µM*	1%	-26%	?
O=C1C(=Cc2cccs2)C(=O)c2ccccc21	2%	-37%	-16%	2%
